Rows were chosen to be rich in hits. Some 6.9% of all compounds tested hit in one or more screens of this group.
CSC inhib: cancer stem cell inhibition; cancer stem cell-like cells viability, luminescence; AID 2717; hit rate 1.1% among 300,000; inhibition, % at 7.5 µM; in the data active = inhibition above about 75%; inconclusive = no clear call, values can overlap the other calls; tested in HMLE shEcad cells
MPTP inh: permeability transition pore inhibition; isolated mouse mitochondria, Ca2+ swelling absorbance, 30 min; inhibition, % at 10 µM; hit rate 1.4% among 360,000;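 active = inhibition of 50% or more, scaled per plate between neutral and stimulator controls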;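 also: 0% = DMSO wells given calcium and 100% = 1 mM EGTA wells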
GRIN3A LBD mod: modulates the human NR3A ligand-binding domain | NR3A LBD differential scanning fluorimetry, Tm shift; 0% = protein alone, 100% = glycine-bound protein | Tm shift relative to glycine control, % at 25 µM | hit rate 2.5% among 340,000;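 active = melting temperature shift of at least 10% of the positive control shift, at one fixed dose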
SKKanGAS inh: inhibitors of SKKanGAS S. pyogenes growth in kanamycin (SK-promoter or general growth effect); AID 1662; BacTiter-Glo, 6 h; hit rate 1.3% among 300,000; inhibition, % at 7.5 µM;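 active = mean replicate score, as percent of positive control median, at least 50; inconclusive = mean below 50 but one replicate at or above 50; inactive = mean and every replicate below 50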;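 also: strain carries kanamycin resistance gene driven by streptokinase promoter and grows in 40 µg/ml kanamycin; loss of luminescence reflects streptokinase promoter inhibition or plain growth inhibition; 0% = median of DMSO wells and 100% = positive control at its reference dose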
Mdm2-MdmX inh: inhibitors of human Mdm2/MdmX interaction; O15151+Q00987; SaOS-2 split-luciferase Mdm2/MdmX complementation, luminescence; inhibition, % at 8 µM; hit rate 3% among 330,000; AID 485346;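 active = inhibition of at least 50% at 8 µM in the primary screen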
Target sequence (O15151 whole entry, looked up): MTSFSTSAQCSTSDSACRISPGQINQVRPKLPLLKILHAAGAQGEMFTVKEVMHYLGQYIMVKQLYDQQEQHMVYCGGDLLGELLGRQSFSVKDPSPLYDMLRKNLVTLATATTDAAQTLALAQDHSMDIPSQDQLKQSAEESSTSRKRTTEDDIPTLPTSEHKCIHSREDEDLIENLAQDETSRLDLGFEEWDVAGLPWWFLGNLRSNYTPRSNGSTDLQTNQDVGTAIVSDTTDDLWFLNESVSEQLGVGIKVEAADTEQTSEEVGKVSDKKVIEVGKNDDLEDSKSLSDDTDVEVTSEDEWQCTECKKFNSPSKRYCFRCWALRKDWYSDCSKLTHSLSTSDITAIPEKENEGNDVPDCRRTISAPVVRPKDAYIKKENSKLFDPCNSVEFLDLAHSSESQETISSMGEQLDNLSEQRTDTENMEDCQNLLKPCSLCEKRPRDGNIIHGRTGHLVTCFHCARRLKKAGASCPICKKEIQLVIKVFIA
Target sequence (Q00987 whole entry, looked up): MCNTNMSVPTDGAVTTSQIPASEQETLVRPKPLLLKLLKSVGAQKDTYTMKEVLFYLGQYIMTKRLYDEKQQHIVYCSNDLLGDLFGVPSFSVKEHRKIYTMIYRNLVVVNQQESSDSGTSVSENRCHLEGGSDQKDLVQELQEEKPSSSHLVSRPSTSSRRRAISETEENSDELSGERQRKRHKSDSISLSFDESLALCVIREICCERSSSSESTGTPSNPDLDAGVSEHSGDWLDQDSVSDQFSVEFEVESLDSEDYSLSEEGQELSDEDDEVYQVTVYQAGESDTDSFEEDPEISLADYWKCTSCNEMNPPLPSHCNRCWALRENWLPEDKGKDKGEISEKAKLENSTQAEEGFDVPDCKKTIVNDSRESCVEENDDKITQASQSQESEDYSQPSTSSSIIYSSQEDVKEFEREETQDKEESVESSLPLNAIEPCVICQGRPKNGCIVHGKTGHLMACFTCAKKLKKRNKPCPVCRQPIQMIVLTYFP
Beta apoptosis: beta cell apoptosis inhibition. hit rate 0.8% among 300,000. protection from apoptosis, % (test concentration not listed). INS-1E cytokine-induced death, ATP luminescence, 48 h; percent of positive-control rescue, neutral wells zero;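 active = Every replicate reaches about 75%, or at least half do and their mean reaches it too, limit read from the data; inconclusive = At least half of replicates reach the limit but their mean does not; inactive = Under half of replicates reach the limit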;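 also: 0% = cytokine-treated negative control wells and 100% = positive control rescue; higher means more ATP so stronger rescue from cytokine killing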
Mdm2-MdmX conf: human Mdm2/MdmX binding inhibition, confirmed | shares compounds with Mdm2-MdmX inh | luminescent assay | inhibition, % at 8 µM | hit rate 55% among 10,000 | AID 489028; in the data active = inhibition above about 40%
FLuc counter: full-length luciferase inhibition in Mdm2/MdmX counter-screen. SaOS-2 full-length luciferase counterscreen, luminescence. AID 504607. inhibition, % at 8 µM. hit rate 77% among 6,200. shares compounds with Mdm2-MdmX inh;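 active = mean inhibition at 8 µM reaching about 37%, which flags the compound as non-specific, limit read from the data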;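 also: p53-null SaOS-2 cells with luciferase driven by a doxycycline-inducible promoter; compound on cells about two nights before reading with doxycycline added after day one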
Starred values were filed as active, the others as inactive; u = inconclusive; x = not tested or not shown.

SMILES	CSC inhib	MPTP inh	GRIN3A LBD mod	SKKanGAS inh	Mdm2-MdmX inh	Beta apoptosis	Mdm2-MdmX conf	FLuc counter
CCc1ccccc1N(CC)C(=O)C1CCN(c2ncnc3c2nc2n3CCCCC2)CC1	-14	-2	-1	2	64*	12	7	x
CN(C)C(=O)CCc1ccc2c3c([nH]c2c1)[C@]1(CCC2CCCC2)[C@@H](C(=O)N2CCOCC2)C[C@H](CC(=O)NCCN2CCOCC2)C(=O)N1CC3	x	-1	-1	x	-6	x	x	x
Cc1ccc(C(c2cc(Cl)c3cccnc3c2O)N2CCN(C)CC2)cc1 (stereo not given)	115*	6	9	51*	69*	52	57*	32
COc1ccccc1C1CCN(C(=O)c2ccccc2)CC1	3	0	1	8	-24	-2	x	x
CC(C)C[C@H](NC(=O)c1nc[nH]c1C(=O)NCCCCCNC(=O)OC(C)(C)C)C(=O)OC(C)(C)C	3	0	-15	9	0	9	x	x
C(=C1/CCCC2=C1Nc1ncnn1C2c1ccccc1)/c1ccccc1 (stereo not given)	41	x	x	-6	76*	-17	84*	11
COc1ccc(-c2cn[nH]c2-c2ccc(OC)cc2O)cc1	-6	2	x	12	71*	-27	62*	32
Cc1cc(C)n(-c2nc(NC(C)C)nc(NC(C)C)n2)n1	-15	0	-2	3	31	18	x	x
CCc1ccccc1OCC(=O)Nc1nc(-c2cccnc2)cs1	40	-4	-2	102*	67*	2	69*	36
CCc1nc(SCC(=O)Nc2ccc3c(c2)OCCO3)c2oc3ccccc3c2n1	44	-1	9	3	86*	10	9	x
Cc1ccc(/C=N/NC(=O)c2cccc(NC(=O)c3ccccc3C)c2)o1	-9	-1	-3	1	7	-10	x	x
CN1N=C(c2ccc(Cl)cc2)CC(c2ccc(Cl)cc2)C1=O (stereo not given)	3	4	2	-2	5	-17	x	x
CC(=O)Nc1ccc(C23CC4CC(CC(C4)C2)C3)cc1	23	1	-6	9	8	1	x	x
Cc1cccc(NC(=O)c2cc3n(n2)C(C(F)(F)F)CC(c2ccc4c(c2)OCO4)N3)c1 (stereo not given)	-1	1	8	50*	51*	x	75*	47*
Cn1ccnc1CN1CCCCC1C(=O)Nc1ccc(Oc2cccnc2)cc1 (stereo not given)	6	1	1	-11	51*	x	74*	65*
CCCc1cc(=O)n2[nH]cc(-c3ccc(Cl)cc3)c2n1	95*	3	-1	85*	55*	80*	53*	18
Cc1cc(C(=O)COC(=O)C2COc3ccccc3O2)c(C)n1CC1CCCO1 (stereo not given)	6	-1	4	-9	-17	0	x	x
CC(=O)Oc1ccccc1C1=NN(C(=O)/C=C/c2ccccc2)C(c2ccccc2)C1 (stereo not given)	32	0	0	u	51*	17	6	x
N#Cc1cccc(NC(=O)c2cc(C3CCCCN3S(=O)(=O)c3cccc4cccnc34)on2)c1 (stereo not given)	x	0	x	x	x	x	x	x
CCCNC(=O)C1CC(c2ccccc2C(F)(F)F)=NO1 (stereo not given)	-8	-2	0	-9	20	-3	x	x
COc1ccc([C@H]2CC(=O)C=C(c3ccc(Cl)c(Cl)c3)C2)cc1	21	0	-1	x	0	3	x	x
NC(N)=N/N=C/c1ccc(OCc2ccccc2Cl)cc1	105*	9	-86	16	98*	8	67*	32
C[C@@]12C(=O)Nc3cc(Cl)ccc3C(=O)N1[C@H]1c3cc(Br)ccc3OC[C@@H]1[C@@H]2c1ccccc1	-4	0	-9	x	67*	23	72*	31
CCCC(=O)Nc1ccc(-c2csc(N/N=C\c3ccncc3)n2)cc1	13	1	18*	7	65*	4	7	x
CCCOC(=O)Nc1c(C)cccc1C(C)C	8	3	-2	0	-11	-4	x	x
SMILES	CSC inhib	MPTP inh	GRIN3A LBD mod	SKKanGAS inh	Mdm2-MdmX inh	Beta apoptosis	Mdm2-MdmX conf	FLuc counter
O=C(NCC(c1ccco1)N1CCc2ccccc21)C(=O)Nc1ccc(F)cc1F (stereo not given)	60	-3	2	4	52*	-3	72*	65*
COc1ccc(C(=O)CN2C(=O)c3ccccc3C2=O)cc1	-8	4	0	17	30	-6	x	x
COc1ccc(NC(=O)c2cc3ccccc3oc2=O)c(OC)c1	8	2	2	-4	-10	-3	x	x
CC(C)Oc1ccccc1C1CC(=O)Nc2cc3c(cc21)OCO3 (stereo not given)	54	15	-2	-15	70*	34	61*	84*
Cc1nn(-c2cc(N(S(C)(=O)=O)S(C)(=O)=O)c(Cl)cc2Cl)c(=O)n1C	-12	0	0	-4	22	x	x	x
CC(=O)c1c(C)[nH]c(C(=O)NNC(=O)c2ccc(Br)cc2)c1C	-2	0	0	x	4	3	x	x
CC1CCC(C(C)C)C(OC(=O)Cn2c(-c3ccc(Br)cc3)[n+](C)c3ccccc32)C1 (stereo not given)	3	5	-3	10	100*	106*	95*	57*
COc1ccc(-c2coc(CCC(=O)N3CCN(c4cc(C)ccc4C)CC3)n2)cc1	x	3	2	x	-10	x	x	x
O=C(CN1CCN(C(=O)C2CCCO2)CC1)Nc1cc(Cl)ccc1Cl (stereo not given)	0	1	-1	-8	12	-5	x	x
O=C(/C=C/c1ccc(Cl)c([N+](=O)[O-])c1)Nc1cccc(NC(=O)c2ccco2)c1	u	12	11*	5	53*	1	22	x
CCC(C)Nc1nc(-c2ccccn2)nc2ccccc12 (stereo not given)	29	0	-4	89*	82*	90*	58*	29
COc1ccc(C(=O)NNC(=O)CSc2nnc(C3CC3)n2C)cc1	1	-4	0	-1	16	8	x	x
Cc1ccc(C(OCC(O)CN2CCCCC2)c2ccccc2)cc1 (stereo not given)	-1	1	0	-1	-15	x	x	x
O=C(NNC(=O)C1CCN(S(=O)(=O)c2ccccc2C(F)(F)F)CC1)c1ccccc1O	-9	-3	-4	0	53*	11	53*	51*
CN1CCN(c2ccc(Cl)cc2NC(=O)c2ccc(S(=O)(=O)N3CCCCCC3)cc2)CC1	30	2	-12	9	67*	-5	39	72*
O=c1[nH]c(C2CCN(S(=O)(=O)/C=C/c3ccccc3)CC2)nc2c1nnn2Cc1ccccc1	0	-1	-1	22	13	6	x	x
CCOc1ccccc1N1CC(C(=O)N2CCOCC2)CC1=O (stereo not given)	0	-1	1	15	19	3	x	x
O=C(CCC(=O)N1CCN(c2ccccc2)CC1)Nc1nnc(C2CCCCC2)s1	0	2	-1	-5	32	x	x	x
COc1ccc(-c2cc3ccccc3oc2=O)cc1NC(=S)NC(=O)c1ccc2c(c1)OCCO2	x	0	0	7	88*	47	-35	x

Source: PubChem BioAssay
